Source: PubChem BioAssay
An excerpt weighted towards active compounds, which were near 2.8% of everything screened.
Fam108B inh – mouse Fam108B serine hydrolase inhibitors, primary screen, counter-screen for RBBP9 inhibitor project, biochemical, fluorescence polarization; recombinant Fam108B, FP-Rh probe fluorescence polarization; inhibition, % at 9.51 µM; 300,000 compounds, 0.33% hits;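 active means inhibition above the screen mean inhibition plus 3 SD, computed separately per campaign, cut at about 18% in these data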;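 further: inhibitors lower polarization as less probe binds the enzyme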
PAFAH2 inh – PAFAH2 enzyme inhibitors, primary screen, biochemical, fluorescence polarization, human; recombinant PAFAH2, FP-rhodamine activity probe; inhibition, % at 3.39 µM; 340,000 compounds, 0.99% hits;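 active means inhibition above the mean over all tested compounds plus 3 SD, cut at about 30% in these data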;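 further: inhibitors block probe labeling of enzyme so polarization drops; 0% = enzyme with DMSO and 100% = wells lacking PAFAH2 protein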
PME-1 primary – PME-1 inhibitors via competitive probe labeling, primary screen, biochemical, fluorescence polarization, FP-Rh probe, HTS | Protein phosphatase methylesterase 1 (Homo sapiens), Q9Y570 | 320,000 compounds, 0.53% hits | recombinant PME-1 | inhibition, % at 5.9 µM;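 active means inhibition above the campaign mean of all compounds plus 3 SD, cut at about 26% in these data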;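 further: competitive labeling of PME-1 active site by serine hydrolase directed probe; 0% = PME-1 with DMSO and 100% = wells lacking PME-1 enzyme; inhibitors block probe labeling so polarization falls and inhibition rises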
PAFAH1B2 FP inh – PAFAH1B2 enzyme inhibitors, primary screen, biochemical, fluorescence polarization, human; Platelet-activating factor acetylhydrolase IB subunit alpha2 (Homo sapiens), P68402; recombinant PAFAH1B2, FP-rhodamine activity probe; AID 492953, 2010; 340,000 compounds, 1.2% hits; inhibition, % at 3.39 µM;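 active means inhibition above the mean of all tested compounds plus 3 SD, cut at about 24% in these data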;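 further: 0% = enzyme with DMSO and 100% = wells lacking PAFAH1B2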
Target sequence (P68402 whole entry, looked up): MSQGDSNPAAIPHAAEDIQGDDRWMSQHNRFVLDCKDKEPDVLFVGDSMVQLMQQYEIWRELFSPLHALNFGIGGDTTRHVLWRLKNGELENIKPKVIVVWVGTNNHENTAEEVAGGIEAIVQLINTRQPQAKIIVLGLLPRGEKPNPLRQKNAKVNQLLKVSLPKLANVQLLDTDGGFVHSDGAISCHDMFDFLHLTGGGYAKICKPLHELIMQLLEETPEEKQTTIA
pPAFAH FP inh – pPAFAH enzyme inhibitors, primary screen, biochemical, fluorescence polarization, human. Platelet-activating factor acetylhydrolase (Homo sapiens), Q13093. recombinant pPAFAH, FP-rhodamine probe fluorescence polarization. inhibition, % at 3.39 µM. 330,000 compounds, 1.5% hits. AID 463082, 2010;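 active means inhibition above the mean inhibition across the screen plus 3 SD, cut at about 25% in these data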;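 further: inhibitors block binding of the rhodamine activity-based probe so polarization drops; 0% = enzyme with DMSO and 100% = wells lacking pPAFAH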
PAFAH1B3 FP inh – PAFAH1B3 enzyme inhibitors, primary screen, biochemical, fluorescence polarization, human; inhibition, % at 3.39 µM; 340,000 compounds, 0.28% hits; Platelet-activating factor acetylhydrolase IB subunit alpha1 (Homo sapiens), Q15102; recombinant PAFAH1B3, FP-rhodamine probe;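 active means inhibition above the screen-wide average of all tested compounds plus 3 SD, cut at about 25% in these data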;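 further: 0% = enzyme with DMSO only and 100% = wells lacking PAFAH1B3 protein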
Target sequence (Q15102 whole entry, looked up): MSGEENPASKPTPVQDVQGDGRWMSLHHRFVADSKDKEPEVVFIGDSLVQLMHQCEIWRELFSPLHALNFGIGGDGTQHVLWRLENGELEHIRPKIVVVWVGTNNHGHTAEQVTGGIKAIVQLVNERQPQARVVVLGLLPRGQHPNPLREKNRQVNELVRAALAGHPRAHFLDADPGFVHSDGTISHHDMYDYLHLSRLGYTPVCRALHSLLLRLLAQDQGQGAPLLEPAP
PAFAH2 FP conf – PAFAH2 enzyme inhibitors, confirmation, biochemical, fluorescence polarization, human; AID 493030, 2011; shares compounds with PAFAH2 inh; recombinant PAFAH2, FP-rhodamine activity probe; inhibition, % at 3.39 µM; 2,300 compounds, 65% hits;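 active means mean inhibition over three repeats above a set limit taken from the earlier primary screen, cut at about 30% in these data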;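 further: inhibitor blocks binding of rhodamine activity probe so polarization falls; 0% = enzyme with DMSO and 100% = wells lacking PAFAH2 protein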
Starred values were filed as active, the others as inactive; / = no result shown.

SMILES	Fam108B inh	PAFAH2 inh	PME-1 primary	PAFAH1B2 FP inh	pPAFAH FP inh	PAFAH1B3 FP inh	PAFAH2 FP conf
CC(C)Oc1ccc(C(=O)OCC(=O)NC(=O)NC2CCCC2)cc1	/	40.9*	1.8	0.9	7.6	1.9	33.9*
CCCCNC1=CC(=O)C(=O)c2ccccc21	2.9	7.8	2.7	2.4	4.2	25.3	/
Cc1cc(C(=O)OCC(=O)NC2CCS(=O)(=O)C2)c2ccccc2n1 (centres undefined)	2.5	1.0	-3.1	5.7	-0.2	9.5	/
CCCn1c(SCC(=O)Nc2cc(S(=O)(=O)N(C)C)ccc2OC)n[nH]c1=O	-4.0	4.0	5.4	2.0	0.7	4.7	/
O=C(COC(=O)c1cccc(S(=O)(=O)N2CCOCC2)c1)Nc1ccc2c(c1)OCO2	0.9	65.9*	-1.2	2.3	11.5	6.1	38.4*
CCOC(=O)N1CCN(S(=O)(=O)c2c[nH]c(C(=O)OC)c2)CC1	0.1	-1.3	-2.5	2.1	-2.6	7.5	/
O=C1CCCC2=C1C(c1cccc(O)c1)C1=C(N2)c2ccccc2C1=O (centres undefined)	3.0	29.7*	4.1	-1.9	4.4	-0.8	10.1
CC(CCc1ccccc1)NC(=O)COC(=O)CC1CC2CCC1C2 (centres undefined)	3.2	29.8*	2.4	14.7	18.8	4.6	20.5
CN(C)Cc1c(O)ccc2c(=O)c(-c3ccccc3Cl)c(C(F)(F)F)oc12	0.7	1.8	-1.1	3.8	2.6	6.4	/
Cc1sc2nc(CSC(C)C(=O)N3CCOCC3)[nH]c(=O)c2c1C (centres undefined)	4.1	-1.2	-6.3	7.1	-3.8	0.9	/
Cc1ccc2cc(-c3noc(C4CCCO4)n3)c(=O)[nH]c2c1 (centres undefined)	1.4	14.1	5.0	3.9	-0.8	-1.3	/
O=C(COC(=O)c1cccc(S(=O)(=O)N2CCOCC2)c1)Nc1ccc(Cl)cn1	/	63.6*	3.7	2.5	3.2	5.3	47.0*
C/C(CC(=O)Nc1ccc(N(C)C)cc1)=N\NC(=O)C(=O)NCc1ccccc1	-0.7	45.7*	6.7	9.9	5.3	-3.0	-6.0
Cc1ccc2cc(-c3noc(C4CCCCC4)n3)c(=O)[nH]c2c1	1.0	47.3*	0.9	-2.6	-1.0	-4.7	50.6*
O=C(COC(=O)C1CCCCC1)Nc1cccc(F)c1	/	89.2*	/	-0.5	9.6	3.9	79.4*
Cc1ccc(NC(=O)CNC(=O)c2cccs2)c(O)c1	-2.6	-4.3	2.4	1.4	5.6	-2.3	/
Cc1ccc(/C=c2\sc3nc(-c4ccco4)nn3c2=O)o1	-2.7	39.1*	-1.8	4.7	19.9	9.5	1.1
Cc1ccc(Oc2ccccc2NC(=O)C2=COCCO2)cc1	-0.8	1.3	-1.3	5.8	1.5	7.8	/
COc1ccc(N(CC(C)C)S(=O)(=O)c2nnc(NC(=O)c3ccco3)s2)cc1	-0.5	7.7	7.2	-4.1	-0.3	-0.4	/
CS/C(N)=N/N=C/c1cc(Br)cc(Br)c1O	1.1	63.3*	9.8	6.2	18.1	2.0	43.4*
C=C1CCN([C@H](C(=O)OCc2ccc(C)cc2)C(C)C)S(=O)(=O)c2ccccc21	6.2	126.0*	0.5	1.2	1.7	8.1	0.1
CCOc1ccc(CNC(=O)c2nnc(CS(=O)(=O)c3ccccc3)o2)cc1OC	-3.2	0.1	1.3	5.2	4.0	-12.3	/
Cc1ccc(N(C(=O)CNC(=O)c2ccco2)C(C(=O)NC2CCCCC2)c2cccnc2)cc1 (centres undefined)	-3.2	0.2	2.3	3.8	1.1	5.6	/
O=C(NC(=S)Nc1cnc2ccccc2c1)c1ccccc1	0.6	-1.4	-7.0	-3.4	3.0	9.3	/
CN(C)c1cccc(C(=O)N2CCCC(CCC(=O)N3CCN(c4ccccn4)CC3)C2)c1 (centres undefined)	1.8	-2.1	14.8	0.0	-0.4	1.1	/
